Screening data deposited in PubChem by National Center for Advancing Translational Sciences (NCATS).
Coupling enz – inhibits coupling enzyme system, counter-screen for aldolase hits. activity change, negative = inhibition, % at 58.2 µM, hits read low. coupling enzyme system counterscreen, AmpLite Red fluorescence. 0.67% of 290,000 active; in the data active means activity change below about -30%
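Final compound at 57.5 uM, incubated 10 min at RT with coupling enzyme reagent (glyceraldehyde-3-phosphate), then 20 min with substrate and AmpLite Red detection. Fluorescence read at 525/598 nm; tests interference with the coupling assay, not aldolase inhibition.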
Gal4-VP16 FLuc – inhibits Gal4-VP16 luciferase reporter, ROR gamma counter-screen | Potency, µM (top dose mostly 53.6 µM), without a hit: at the highest dose activity, negative = inhibition, actives largely listed as inhibitors | Drosophila S2 Gal4-VP16 UAS-luciferase, luminescence, 20 h | 3.5% of 310,000 active;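 further: Gal4-VP16 expression switched on by copper sulfate through the metallothionein promoter; potency means the concentration at half of the fitted maximal effect; nearly all actives have a fitted effect of over 50% in size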
TrxR1 inh – blocks rat thioredoxin reductase 1 | recombinant rTrxR1, NADPH fluorescence consumption, selenite substrate | Potency, µM (doses to about 114 µM), inactives show at the top dose activity change, negative = inhibition, usual class: inhibitors | AID 588453 | 1% of 390,000 active; further: potency means the concentration at half of the fitted maximal effect; nearly all actives have a fitted effect of over 65% in size
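Rat TrxR1 (90 nM in the dispensed reagent) was pre-reduced with 400 uM NADPH for 5 min at room temperature, then incubated with compound for 15 min. After 400 uM selenite was added, NADPH fluorescence (Ex 340/Em 450 nm) was followed for 8 min.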
RORgamma inh – ROR gamma (mouse) transcription inhibition; Drosophila S2 Gal4-RORgamma UAS-luciferase reporter, 20 h; Potency, µM (series often up to 53.6 µM), inactives show top-dose activity change, negative = inhibition, usual class: inhibitors; 5.4% of 310,000 active; AID 2551; further: potency means the concentration at half of the fitted maximal effect; nearly all actives have a fitted effect of over 60% in size
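Luminescence from a UAS-regulated Photinus luciferase reporter in stably transfected Drosophila Schneider cells is measured; decreased signal marks ROR gamma inhibition. Fusion expression is induced by 700 uM copper sulfate for 20 hr.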
GALK inhibitor – blocks human galactokinase activity. 0.007% of 270,000 active. Potency, µM (series often up to 57.5 µM), for the others: at the highest dose activity change, negative = inhibition, hits mostly inhibitors. Purified GALK, Kinase-Glo residual ATP luminescence; further: potency means the concentration at half of the fitted maximal effect
Target sequence (P51570 whole entry, looked up): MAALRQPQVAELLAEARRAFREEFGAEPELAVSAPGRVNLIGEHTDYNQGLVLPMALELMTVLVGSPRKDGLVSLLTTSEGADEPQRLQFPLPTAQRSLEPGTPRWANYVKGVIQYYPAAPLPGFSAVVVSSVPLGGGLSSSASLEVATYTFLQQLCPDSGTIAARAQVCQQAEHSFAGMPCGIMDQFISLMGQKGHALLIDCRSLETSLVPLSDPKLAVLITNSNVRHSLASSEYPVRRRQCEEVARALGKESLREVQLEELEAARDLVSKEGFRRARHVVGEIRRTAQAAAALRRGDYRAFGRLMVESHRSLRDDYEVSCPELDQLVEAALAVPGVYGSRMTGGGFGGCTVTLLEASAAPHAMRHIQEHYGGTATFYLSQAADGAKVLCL
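Quantitative HTS: GALK 5 nM, ATP 35 uM, galactose 100 uM, 1 h room temperature, then luciferase-based ATP detection.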
TrxR1 substrate – is turned over as a substrate by rat TrxR1 | O89049 | purified TrxR1 substrate turnover, NADPH consumption readout | Potency, µM (doses to about 114 µM), inactives show at the top dose activity change, negative = substrate turnover | 0.01% of 390,000 active | AID 588456; further: potency means the concentration at half of the fitted maximal effect; nearly all actives have a fitted effect of over 50% in size
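Rat TrxR1, dispensed at 90 nM, was prereduced with 400 uM NADPH (final) for 5 min at ~22 deg C, then incubated with compound 15 min before 400 uM selenite. A first-read NADPH fluorescence drop versus no-compound background flagged substrates.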
* hit, by the source's call; ? = inconclusive; · = no result given; [ ] = remark or other dose. The list is not random: actives were taken first. Their share in the collection is about 5.9%. Unless noted, the call rests on the fitted dose curve; in most records, active means well fitted curve in the direction sought with a large enough effect; inconclusive means small, poorly fitted or top-dose-only effect, or another doubt; inactive means no such curve, though single readings can be large; an effect the other way counts as inactive or inconclusive. On the % scale 0 is the no-effect control and ±100 the full control effect.

SMILES	Coupling enz	Gal4-VP16 FLuc	TrxR1 inh	RORgamma inh	GALK inhibitor	TrxR1 substrate
COc1cc(C(=O)NCCc2csc(-c3ccc(Cl)cc3)n2)cc(OC)c1OC	·	·	9.5%[57.1 µM]	·	·	0.9%[57.1 µM]
COCCOC(=O)C1=C(C)N=C2SCCC(=O)N2C1c1ccc(OCc2ccccc2)c(OC)c1 (stereo unspecified)	·	·	20.8%	·	·	3.9%
Cc1ccsc1/C=N/Nc1nc2ccccc2[nH]1	-2.8	1.41µM*	-7.0%	1.41µM*	2.3%	-8.1%
O=C(CSc1c2c(nc3ccc(Cl)cc13)CCCC2)NCc1ccccc1Cl	·	·	-0.2%	·	·	-8.0%
c1ccc(C(NCCNC(c2ccccc2)c2ccccc2)c2ccccc2)cc1	-0.1	?	9.2%[57.1 µM]	12.6µM*	-1.3%	1.7%[57.1 µM]
Cc1ccc(/C=N/NC(=O)c2cccc([N+](=O)[O-])c2)o1	-1.1	?	-5.3%	-21.9%[10 µM]	0.6%	-5.4%
O=C(NCc1ccco1)c1ccc2c(c1)C(=O)c1ccccc1-2	0.2	5.1%	20µM*	-22.4%	-6.8%	4.1%[57.1 µM]
CC(C)(C)CC(=O)NC(=S)Nc1ccccc1[N+](=O)[O-]	1.5	?	36.3%[0.0914 µM]	6.31µM*	0.8%	-1.7%[57.1 µM]
CC(C)c1c(O)c(-c2cc3c(c(C(C)C)c2O)CCC2C(C)(C)CCC[C@@]32C)cc2c1CCC1C(C)(C)CCC[C@@]21C (stereo partly specified)	13.2	2.0%	·	0.4%	·	·
COc1cc(Cl)c(C)cc1NC(=O)c1ccc(CN2C(=O)CCn3nc(C)cc32)cc1	·	·	15.1%	·	·	2.6%
CCCCc1ccc(NC(=S)NCc2ccccc2OC)cc1	0.6	-29.9%[10 µM]	5.0%[57.1 µM]	2µM*	-2.3%	1.2%[57.1 µM]
O=C1c2ccccc2C(Nc2ccc3nc(-c4cccnc4)[nH]c3c2)N1Cc1ccco1 (stereo unspecified)	4.2	-5.4%	-1.5%[57.1 µM]	6.2%	-0.1%	2.7%[57.1 µM]
COc1ccc(CNCc2ccccc2[N+](=O)[O-])cc1OC	0.5	-4.8%	25.7%[2.29 µM]	1.1%	5.4%	-1.1%
C=CCNc1oc(-c2ccc(Cl)cc2)nc1C#N	·	·	?	·	·	-2.9%
COc1ccccc1NC(=O)c1c(N=Cc2c(O)ccc3ccccc23)cnn1C	-40.3*	-9.9%	-0.8%	?	3.8%	-5.5%
COc1cc2c(cc1NC(=O)COC(=O)[C@@H](NS(=O)(=O)c1cccc(Cl)c1)C(C)C)oc1ccccc12	-1.3	11.2µM*	0.8%	12.6µM*	-2.2%	-0.1%
O=C(O)c1ccc(S(=O)(=O)/N=C2\C=C(Nc3ccccc3F)C(=O)c3ccccc32)cc1	-45.4*	?	43.0%	?	?	?
CCc1cc(=O)[nH]c(SCc2nc(-c3ccc(C(F)(F)F)cc3)no2)n1	·	·	7.6%[57.1 µM]	·	·	3.1%[57.1 µM]
CCOC(=O)c1ccc(NC(=O)/C=C/c2cccs2)cc1	-2.6	-7.2%	-35.1%	?	0.1%	79.4µM*
O=C(CCS(=O)(=O)c1ccccc1)N1CCN(c2cccc(C(F)(F)F)c2)CC1	·	-21.2%	79.4µM*	?	-7.1%	-2.2%
CC1CCCCN1C(=O)NC12CC3CC(CC(C3)C1)C2 (stereo unspecified)	3.2	2.2%	12.9%	-3.8%	0.2%	2.4%
C=CCn1c(N)cc(=O)nc1SCC(=O)NC(C)c1ccccc1 (stereo unspecified)	4.0	17.8µM*	8.1%[57.1 µM]	1.5%	0.3%	3.6%[57.1 µM]
CC(C)(C)c1cc[n+](C2=C([O-])c3ccccc3C(=O)/C2=N\S(=O)(=O)c2ccccc2)cc1	-59.7*	6.31µM*	44.0%	5.62µM*	4.3%	-6.8%[57.1 µM]
COC(=O)c1sccc1NC(=S)Nc1cc(C)ccc1OC	0.2	15.8µM*	-15.3%	8.91µM*	-1.1%	6.4%
C/C(=N\NC(=O)c1cccc(Br)c1)c1ccccn1	1.5	0.0282µM*	9.8%[57.1 µM]	0.1µM*	-3.3%	-5.3%
SMILES	Coupling enz	Gal4-VP16 FLuc	TrxR1 inh	RORgamma inh	GALK inhibitor	TrxR1 substrate
CN1CCN(c2ccc(S(=O)(=O)N3CCCCC3)cc2NC(=O)c2ccc3ccccc3c2)CC1	-1.3	8.91µM*	-2.2%	11.2µM*	2.4%	-8.7%
Cc1sc2nc(COC(=O)CNC(=O)c3ccc(C(C)(C)C)cc3)[nH]c(=O)c2c1C	-0.4	22.4%	-4.7%	-31.3%	0.2%	-9.7%
Cc1c(N=C/C=C/c2ccccc2)cnn1C	-10.0	?	-26.8%	?	-0.8%	5.2%[57.1 µM]
Cc1ccc(C)c(C2=NNC(=NCc3ccccc3)SC2)c1	-1.5	?	-0.5%[57.1 µM]	7.94µM*	5.2%	4.8%[57.1 µM]
Cc1nnc(NC(=O)c2ccc(S(=O)(=O)N3CCCCC3C)cc2)o1 (stereo unspecified)	-1.6	1.12µM*	-8.2%	1.12µM*	3.6%	-11.5%
COc1ccc(NC(=O)C(NS(=O)(=O)c2cccc3nsnc23)C(C)C)cc1OC (stereo unspecified)	·	·	10.6%	·	·	-0.8%
Cc1cc2nc(CCN(C(=S)NCC3CCCO3)C3CCCC3)[nH]c2cc1C (stereo unspecified)	-11.0	?	18.1%	12.6µM*	6.3%	0.6%
Oc1ccc(/C=N/Nc2ncc(Cl)cc2Cl)cc1	-3.3	6.5%	-5.0%	?	-3.2%	-9.2%
CCOc1ccc(OCCCC(=O)Nc2cc(Cl)ccc2-n2cncn2)cc1	·	·	7.5%	·	·	-2.3%
COc1ccc(Nc2nc(C)cc(C)c2C(N)=O)c(OC)c1	-39.9*	12.6%	9.1%	?	2.7%	8.3%
CC(=O)NC12CC3CC(C1)CC(C(=O)N(C)Cc1cccc(Cl)c1Cl)(C3)C2	·	7.08µM*	12.0%	?	-18.3%	4.2%
O=C(NC(=S)NCCc1ccccc1)C1CCCCC1	1.7	3.98µM*	-14.1%	2.82µM*	-1.8%	-7.1%
COC(=O)c1ccccc1NC(=O)c1cnc2c(-c3cccc(C)c3)c(C)nn2c1C	·	·	9.5%[57.1 µM]	·	·	2.9%[57.1 µM]
CC1C(c2ccccc2)N(C)C(c2ccccc2)C(C)C1(O)C#Cc1ccccc1 (stereo unspecified)	-6.1	?	-10.1%	15.8µM*	-2.1%	-6.3%
Cc1cccc(Cc2c(C)nc3c(-c4ccccc4)c(C)[nH]n3c2=O)c1	·	·	14.0%	·	·	8.0%
Cc1ccc(C(=O)N2CCN(Cc3ccccc3)CC2)o1	4.4	-2.6%	10.9%	7.4%	2.4%	8.3%
COc1cccc(/C=N/NC(=O)CCCC(=O)NC2CCCCC2)c1	-3.9	-6.5%	4.6%[57.1 µM]	6.3%	2.7%	8.1%[57.1 µM]
COc1ccc(-c2nnc(NC(=O)C(C)C)o2)cc1	-0.7	?	28.1%	11.2µM*	2.4%	5.1%
COc1ccc(-c2c(-c3ccc(OCC(=O)NN)cc3O)n[nH]c2C)cc1	-3.3	?	6.7%	?	-0.5%	-1.5%
Cc1c(/C=N\NC(=O)c2csc3ccccc23)cnn1C	-1.9	6.2%	-5.3%	?	-4.4%	-4.5%
Cn1c(-c2sc3cc(C(F)(F)F)cnc3c2-c2cccs2)n[nH]c1=S	0.4	-6.7%	?	2.82µM*	-1.1%	-2.0%
COc1ccc(/C=C/C(=O)c2nc3ccccc3n2CC(=O)c2ccc(OC)cc2)cc1	-2.7	-8.0%	-0.6%	10µM*	-1.3%	-3.4%
